Experimental data taken from PubChem BioAssay AID686979 (National Center for Advancing Translational Sciences (NCATS), 2013).
The campaign covered roughly 420,000 compounds. About 50,000 (12%) were called active. Where a call stands in place of a potency, no number is given. About 26% were inconclusive and are not listed. Calls come from the whole dose curve; as a rule, active = well fitted inhibition curve with a large enough effect; inconclusive = small, poorly fitted or top-dose-only effect; inactive = flat fitted curve, though single readings scatter. For the sample, actives were picked, then their nearest neighbours and some compounds at random.

Experiment: qHTS for Inhibitors of human tyrosyl-DNA phosphodiesterase 1 (TDP1): qHTS in cells in presence of CPT; note: nearly all actives have a fitted effect of over 55% in size
Settings: chicken DT40 Tdp1-/-;hTDP1 cells + 20 nM CPT, ATP luminescence, 48 h; series mostly up to 46.2 µM
In short: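 Chicken DT40 Tdp1-/- cells complemented with human TDP1, 400 cells/well, exposed to compounds plus 20 nM camptothecin for at least 48 h at 37 C; viability read as ATP content by CellTiter-Glo luminescence.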
Potency is the fitted concentration of half-maximal effect.

| SMILES | Potency | activity change, negative = growth inhibition |
| --- | --- | --- |
| CCN(CC(=O)Nc1c(F)cccc1F)C(=O)c1ccc(S(=O)(=O)N2CCCCC2)cc1 | inactive | – |
| CCc1nc2cc(C(=O)NCC3CCS(=O)(=O)C3)cc(NC(=O)c3ccccc3OC)c2n1C (stereo not drawn) | – | 6.63% [at 9.04 µM] (inactive) |
| CC1(C)CC(=O)c2cc(C(=O)NCc3ccccc3)c(=O)[nH]c2C1 | inactive | – |
| COc1cc2nc(Cl)nc(NC3CC3)c2cc1OC | 14.1 µM (active) | – |
| O=C(CNS(=O)(=O)c1ccc2ccccc2c1)Nc1ccc(F)c(F)c1F | inactive | – |
| Cc1ccc(S(=O)(=O)n2cnc3ccccc32)c(C)c1 | inactive | – |
| O=C(NCC1CCCO1)c1cc2c(s1)CCCC2 (stereo not drawn) | inactive | – |
| Cc1ccc(NC(=O)NCC(c2cccnc2)N2CCOCC2)cc1 (stereo not drawn) | inactive | – |
| COc1ccccc1NC(=O)c1cc(Cl)nnc1Cl | inactive | – |
| CC(OC(=O)CNC(=O)c1cccc(F)c1)C(=O)NC1CCCCC1C (stereo not drawn) | inactive | – |
| O=C(c1ccc(S(=O)(=O)N2CCOCC2)cc1)N1CCN(c2ccccc2)CC1 | inactive | – |
| CNc1nc(-c2ccccc2)cc(-c2ccccc2)n1 | inactive | – |
| CC(C)(C)c1ccc(/C=C/C(=O)Nc2ncccn2)cc1 | inactive | – |
| Cc1ccc(C)c(N2CCN(S(=O)(=O)c3ccc4c(c3)oc(=O)n4C)CC2)c1 | inactive | – |
| O=C(NC1CCCCC1)c1ccc(Cn2c(SCc3ccccc3)nc3cccnc32)cc1 | inactive | – |
| O=C(NNc1nc(N2CCCC2)nc(N2CCCC2)n1)c1ccccc1 | inactive | – |
| O=C(NCc1ccccn1)[C@@H]1CCCN1C(=O)[C@@H]1CCCN1C(=O)c1ccccc1 | inactive | – |
| O=C(CCn1c(SCC(=O)c2ccccc2)nc2ccccc2c1=O)NCc1ccc(F)cc1 | inactive | – |
| C=C1C=C(C)n2ncc(C(=O)Nc3ccccc3O)c2N1 | inactive | – |
| CN(C(=O)c1ccc2c(c1)N(Cc1cccc(Cl)c1)C(=O)c1ccccc1S2=O)C1CCCCC1 (stereo not drawn) | 18.4 µM (active) | – |
| CCc1nn(CC(=O)N2CCN(c3cccc(C(F)(F)F)c3)CC2)c(=O)c2cc3occc3n12 | inactive | – |

| SMILES | Potency | activity change, negative = growth inhibition |
| --- | --- | --- |
| O=S(=O)(Nc1ccc(O)c2ccccc12)c1ccc(OC(F)(F)F)cc1 | 13 µM (active) | – |
| COc1ccc(-n2nc3c(N4CCC(C(=O)NCc5ccccc5)CC4)nnc(C)c3c2C)cc1 | inactive | – |
| CN(Cc1ccco1)S(=O)(=O)c1nnc(NC(=O)c2ccccc2)s1 | inactive | – |
| O=C(NN1C(=O)C2C3C=CC(C3)C2C1=O)c1ccco1 (stereo not drawn) | inactive | – |
| COCC1CCCN(Cc2ccc3c(c2)CN(C(=O)c2ccnn2C)CCO3)C1 (stereo not drawn) | – | -3.58% [at 9.04 µM] (inactive) |
| COc1cccc(C(=O)Nc2c3c(nn2-c2cccc(C)c2C)CS(=O)(=O)C3)c1OC | 35.5 µM (active) | – |
| N#CCCN(C(=O)COC(=O)C1CCN(c2ccc(C(F)(F)F)cn2)CC1)c1ccc(F)cc1 | inactive | – |
| CN(CC#CCC(c1ccccc1)c1ccccc1)C(C)(C)C | 12.6 µM (active) | – |
| Cc1ccc(CN2CCN(/N=C/c3cccnc3)CC2)c(C)c1 | inactive | – |
| CCOc1ccc(N(CC(=O)NCCc2ccc(OC)cc2)S(C)(=O)=O)cc1 | inactive | – |
| Cc1ccccc1-c1nc(SCC(=O)N(C)c2ccccc2)c2c(=O)n(C)c(=O)n(C)c2n1 | 20.6 µM (active) | – |
| Cc1ccc2oc(=O)c3cnn(CC(=O)NCc4ccccc4Cl)c3c2c1 | inactive | – |
| CCOc1ccc2c(=O)c(-c3ccc4c(c3)OCCCO4)c(C)oc2c1 | 18.4 µM (active) | – |
| O=C(N/N=C/c1cc2c(cc1Br)OCO2)C1COc2ccccc2O1 (stereo not drawn) | inactive | – |
| C=CCC(C(=O)c1ccccc1)[N+](C)(C)CC=C (stereo not drawn) | inactive | – |
| CCc1ccc(C(CNc2nc(C(F)(F)F)nc3ccccc23)N(C)C)cc1 (stereo not drawn) | 16.4 µM (active) | – |
| O=C(CN1CCN(S(=O)(=O)c2cccc(Cl)c2)CC1)N1CCCCC1 | inactive | – |
| NS(=O)(=O)c1ccc(CCNC(=S)Nc2ccc(S(N)(=O)=O)cc2)cc1 | inactive | – |
| O=c1cc(CCl)nc2scc(-c3ccccc3)n12 | 14.6 µM (active) | – |
| COc1ccc(C2/C(=C(/O)c3ccccc3)C(=O)C(=O)N2C)c(OC)c1 (stereo not drawn) | inactive | – |
| O=C(Nc1ccccc1Cl)c1ccc2nsnc2c1 | inactive | – |

| SMILES | Potency | activity change, negative = growth inhibition |
| --- | --- | --- |
| CC1(C)Cc2ccccc2-c2c[nH]c(=O)n21 | inactive | – |
| CC1(C(=O)NCc2ccc(F)c(F)c2)Cc2c(-c3ccc4c(c3)OCO4)ccnc2O1 (stereo not drawn) | 4.11 µM (active) | – |
| C/C(=N\NC(=O)COc1c(C)cccc1C)c1cccs1 | inactive | – |
| N=c1n(CCc2ccccc2)c2ccccc2n1Cc1ccccc1F | 7.31 µM (active) | – |
| Cc1noc(C)c1C(=O)NCCc1ccc(S(N)(=O)=O)cc1 | inactive | – |
| N#C/C(=C\N1CCOCC1)S(=O)(=O)c1ccc(Cl)cc1 | inactive | – |
| FC(F)Oc1ccccc1C1CC(c2ccc(Br)s2)Nc2ncnn21 (stereo not drawn) | 11.6 µM (active) | – |
| O=C(O)CCn1c(SCc2cc(=O)n3ccccc3n2)nc2ccsc2c1=O | inactive | – |
| COc1ccc2sc(-c3ccc(N(C)C)cc3)c(-c3ccc4cc[nH]c4c3)c2c1 | inactive | – |
| CN(CC(=O)NCCc1ccccn1)S(=O)(=O)c1ccc(Cl)cc1 | inactive | – |
| Cc1cc(C)c(NC(=O)CN2CCOCCOCCOCCOCC2)c(C)c1 | inactive | – |
| O=C(C1CC1)N1N=C2CCCCC2C1(O)C(F)(F)F (stereo not drawn) | inactive | – |
| CCOc1ccc(NC(=O)CN(C)C(=O)Cn2c(=O)cnc3ccccc32)cc1OCC | inactive | – |
| CCOc1ccc(N(C(=O)c2snc(C(N)=O)c2N)C(C(=O)NCC2CCCO2)c2c[nH]c3ccccc23)cc1 (stereo not drawn) | inactive | – |
| O=C(/C=C/c1cccc(F)c1)NC1CC1 | inactive | – |
| COc1ccc(Nc2cc(=O)oc3ccccc23)cc1 | 2.91 µM (active) | – |
| O=C(CNC(=O)c1cc(S(=O)(=O)N2CCOCC2)ccc1N1CCCC1)Nc1ccc(F)c(F)c1 | inactive | – |
| CCCc1c(C(=O)N/N=C(\C)CCc2ccc(OC)cc2)nnn1-c1nonc1N | inactive | – |
| c1ccc(-n2nnnc2N2CCOCC2)cc1 | inactive | – |
| O=C(COc1ccc([N+](=O)[O-])cc1)Nc1ccc(N2CCCC2)cc1 | inactive | – |
| Cc1cccc(/C=N/NC(=O)CNc2cccc3ccccc23)n1 | 18.4 µM (active) | – |
